Compound activity (PubChem)
Sampled rows, rich in hits. Any-hit rate of the full collection: about 2.1%.
TDP43 rescue – inhibitors of TDP-43 toxicity in yeast; TDP-43 expressing yeast growth rescue, BacTiter-Glo, 24 h; Potency, µM (doses to about 46.1 µM), for the others: at the top dose growth rescue (activation), usual class: activators; 1.8% of 410,000 active; AID 652104; further: % of control where 0% means no effect; nearly all actives have a fitted effect of over 50% in size
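Luminescence from BacTiter-Glo reports growth of TDP-43-expressing yeast after 24 hr at 30 deg C with compound. Cells were raffinose-pregrown to mid-log, then seeded in galactose medium at OD600=0.02.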
FUS yeast rescue – suppressors of FUS proteinopathy in yeast | S. cerevisiae FUS-expressing, growth rescue, OD600, 24 h | Potency, µM (titrated, usually from 76.6 µM), actives largely listed as activators | 0.24% of 390,000 active;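 further: plate controls were DMSO vehicle for no effect and reference control for full effect; nearly all actives have a fitted effect of over 55% in size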
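Quantitative HTS measuring growth restoration of FUS-toxic yeast. Galactose-induced cells (OD 0.005) were exposed 24hr at 30C to compounds at several concentrations, then absorbance at 600 nm was recorded.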
aSyn yeast inh – rescues yeast growth from alpha-synuclein toxicity; AID 652106; Yeast expressing alpha-synuclein, growth rescue, BacTiter-Glo, 24 h; 0.14% of 370,000 active; Potency, µM (doses to about 46.1 µM), for inactives: at the highest dose growth rescue (activation), most hits filed as activators; further: % of control where 0% means no effect; nearly all actives have a fitted effect of over 65% in size
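Galactose-induced alpha-syn yeast (OD600=0.02, raffinose-pregrown) + pinned cpd, 24 hr, 30 deg C; growth by BacTiter-Glo luminescence. Growth restoration scores as activation.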
Abeta yeast res – restores growth of yeast expressing A-beta42 peptide; AID 1347071; Potency, µM (top dose mostly 46.1 µM), most hits filed as activators; 0.063% of 410,000 active; yeast expressing A-beta42, growth rescue, OD600, 48 h; response scale: 0% DMSO, 100% iron-clioquinol control; further: nearly all actives have a fitted effect of over 55% in size
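Growth rescue measured by 600 nm absorbance after 48 h yeast culture at 30 C with compound. Values normalized between DMSO and an equimolar ferric chloride plus clioquinol control.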
Active calls of the source: *; i = inactive; ? = inconclusive; . = no result given; ! = a repeat was not active; [ ] = remark or other dose. The call rests on the fitted dose curve; in most records, active means well fitted curve in the direction sought with a large enough effect; inconclusive means small, poorly fitted or top-dose-only effect, or another doubt; inactive means no such curve, though single readings can be large; an effect the other way counts as inactive or inconclusive. Potency means the concentration at half of the fitted maximal effect.

SMILES | TDP43 rescue | FUS yeast rescue | aSyn yeast inh | Abeta yeast res
CC(C)c1ccc(C2c3[nH]c4ccccc4c3C[C@H]3C(=O)N(c4ccccc4C(=O)N4CCC[C@H]4C(=O)O)C(=O)N23)cc1 (stereo partly specified) | 13% | ? | 7% | i
COc1ccc(-c2csc(C(C)(O)c3ccncc3)n2)cc1OC (stereo unspecified) | 14% | i | -11% | i
CCCC(C(=O)c1ccccc1)n1cncn1 (stereo unspecified) | -15% | i | -1% | i
CCCn1nc(C(=O)NC2CC2)c2ccccc2c1=O | 9% | i | 0% | i
Cc1ccc(C)c(N2CCN(C(=O)c3ccc4c(Cl)c5c(nc4c3)CCCC5)CC2)c1 | 35µM* | ? | . | i
O=C1ON=C(c2ccccc2)/C1=C/c1ccc(O)c(O)c1 | ? | i | 5µM* | i
CCOC(=O)C1CCCN(C(=O)c2cc3c(=O)n(C)c4ccccc4c3s2)C1 (stereo unspecified) | 20µM* | i | . | i
CN(Cc1nc(-c2ccc(Cl)cc2)no1)S(=O)(=O)c1ccccc1 | 35µM* | i | . | i
COc1cccc(C(=O)Nc2cccc(-c3cn4ccsc4n3)c2)c1OC | 13µM* | i | . | i
CC(C)Oc1cccc(-c2n[nH]c(=S)n2N=Cc2cccc([N+](=O)[O-])c2)c1 | . | i | . | .
CNC(=O)c1ccc(-c2sc3nc(N4CCOCC4)c4c(c3c2N)CCCC4)o1 | 22µM* | 7.1µM* | -8% | i
O=C(c1cc(Cl)cc(Cl)c1)N1CCC(Oc2cccnc2)CC1 | . | i | . | .
COc1ccc(/C=C/C(=O)OCCNC(=O)c2ccncc2)cc1OC | 13% | i | 4% | ?
OC[C@@H]1[C@@H](c2ccccc2)C(c2ccccc2)=NN1c1ccccc1 | 13µM* | i | ? | ?
CC(=O)Nc1cc(-c2ccccc2F)cn2c(-c3ccccc3)cnc12 | 20µM* | i | 5% | i
O=C(Nc1ccc(S(=O)(=O)N2CCOCC2)cc1)C1CCN(S(=O)(=O)c2ccc(F)cc2)CC1 | 14µM* | ? | -4% | i
COc1ccc(OC)c(/C=C/c2sc3ccccc3[n+]2C)c1 | . | . | 7% | .
O=S(=O)(c1ccc(F)cc1F)N1CCN(c2nc(-c3cccs3)nc3ccccc23)CC1 | . | . | -1% | .
CCSc1nc(-c2ccc(OC)cc2)cc(-c2ccccc2)c1C#N | -21% | i | 14% | i
COC(=O)c1cnn2c3c(c(C)nc12)CCCC3 | -17% | i | 0% | i
Oc1sc(C=Nc2ccccc2)c2ccccc12 | ? | i | 6% | i
COc1ccccc1N1CCN(C(=O)c2cc3c(s2)-c2ccccc2OC3)CC1 | 11µM*! | ? | 3% | i
COC(=O)c1ccn(CSc2cc(Cl)ccc2Cl)n1 | 13µM* | i | -6% | i
O=C(COC(=O)C1(c2ccccc2F)CCCC1)NCc1ccc2c(c1)OCO2 | 16µM* | . | 19% | i
NS(=O)(=O)Nc1cccc2cccnc12 | . | . | -2% | .
SMILES | TDP43 rescue | FUS yeast rescue | aSyn yeast inh | Abeta yeast res
O=S(=O)(NCC(c1cccs1)S(=O)(=O)c1ccccc1)c1ccc(F)cc1 (stereo unspecified) | 3.5µM* | i | . | i
CC(=O)c1sc(N/N=C\c2cccc(Br)c2)nc1C | 18µM* | ? | -11% | i
CCc1nc(Nc2cc(OC)ccc2OC)c2oc3ccccc3c2n1 | 0% | i | -10% | i
Cc1ccc(C)c(NC(=O)c2ccc(CS(=O)(=O)Cc3ccccc3C)o2)c1 | . | i | . | .
CS(=O)(=O)N(Cc1nc(-c2ccc(F)cc2)no1)c1ccccc1Cl | 22µM* | i | 19% | i
Cc1nc(C)c(-c2csc(Nc3ccccn3)n2)s1 | 35µM* | i | -21% | ?
CC(=O)NC(Cc1ccc([N+](=O)[O-])cc1)C(=O)NCC(N)C(=O)c1ccccc1 (stereo unspecified) | . | . | -7% | .
